From PubChem BioAssay AID686979 (National Center for Advancing Translational Sciences (NCATS), 2013)
Hit rate of the full screen: of about 420,000 compounds, about 50,000 (12%) were called active. Another 26% or so got no clear call; they are omitted. Calls come from the whole dose curve; as a rule, active = well fitted inhibition curve with a large enough effect; inconclusive = small, poorly fitted or top-dose-only effect; inactive = flat fitted curve, though single readings scatter. Only a selection was taken, and actives are over-represented in it overall.

Test: qHTS for Inhibitors of human tyrosyl-DNA phosphodiesterase 1 (TDP1): qHTS in cells in presence of CPT; note: nearly all actives have a fitted effect of over 55% in size
Details: chicken DT40 Tdp1-/-;hTDP1 cells + 20 nM CPT, ATP luminescence, 48 h; series mostly up to 46.2 µM; activity change, negative = growth inhibition: at the top concentration
Method in brief: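 Chicken DT40 Tdp1-/- cells stably complemented with human TDP1 were seeded at 400 cells/well in medium containing 20 nM camptothecin, exposed to pin-transferred compounds, and grown at 37 °C for at least 48 hr. Viability was read as ATP luminescence.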
% is set by controls: 0 for no effect and ±100 for the full control effect; potency is the fitted concentration of half-maximal effect.

Structure (SMILES) | activity change, negative = growth inhibition | Potency
Cc1cccc(NC(=O)CN2CCN(C(=O)C3CCN(C(=O)/C=C/c4ccccc4)CC3)CC2)c1C |  | 16.4 µM (active)
CCOC(=O)Nc1ccc2c(c1)N(C(=O)CCCl)c1ccccc1[S@]2=O |  | 4.61 µM (active)
O=c1[nH]oc(O)c1-c1ncc(C(F)(F)F)cc1Cl | 7.03% (inactive) | 
Cc1ccc(NC(=O)CN2CCc3ccccc3C2)cc1C | -29.3% (inactive) | 
COc1ccccc1N1CCN(C(=O)c2ccc(S(=O)(=O)N3CCCCC3)cc2)CC1 |  | 23.1 µM (active)
CN(CC(=O)NCCc1ccc(S(N)(=O)=O)cc1)CC(=O)Nc1ccc(Cl)cc1 | 1.45% (inactive) | 
O=C1NC[C@@H](c2ccccc2)OC(=O)[C@H](Cc2ccc(F)cc2)CC/C=C/C[C@H]1CC(=O)N(CCO)Cc1ccccc1 |  | 16.4 µM (active)
CC(/C=C/C1(O)C(C)CC(=O)CC1(C)C)OC1OC(CO)C(O)C(O)C1O (stereo not given) | 10.3% (inactive) | 
Cc1ccc2c(c1)c1c(c(=O)n(-c3ccccc3)c(=O)n1CC(=O)c1ccc(Cl)cc1)n2C | -3.09% (inactive) | 
CCCNC(=O)C1(C)CCN(C(=O)c2cc(F)ccc2C)C1 (stereo not given) | -11.1% (inactive) | 
CCCC1CCC(=NNC(=S)NCCc2ccccc2)CC1 (stereo not given) |  | 16.4 µM (active)
O=C(c1cn(-c2ccccc2)nc1-c1cccnc1)N1CCCCC1 | 0.912% (inactive) | 
O=C1Nc2ccc(Br)cc2/C1=N/N=C/C1=C(N2CCOCC2)C(=C\c2ccccc2)/CC1 |  | 16.4 µM (active)
Cc1csc(NCC(=O)c2c[nH]c3ccccc23)n1 | 12.2% (inactive) | 
C[C@H](CO)N1C[C@H](C)[C@@H](CN(C)S(=O)(=O)c2ccc(F)cc2)OCc2cnnn2CCCC1=O | -11.4% (inactive) | 
CCOC(=O)c1c(C)oc2ccc(N(C(=O)c3ccncc3)S(=O)(=O)c3ccc(CC)cc3)cc12 |  | 5.8 µM (active)
O=C(c1ccccc1)c1ccc2nc(N3CCCCC3)c3nncn3c2c1 |  | 23.1 µM (active)
CC(C)=C1C2CCC1C1C(=O)N(NC(=O)c3ccco3)C(=O)C21 (stereo not given) | 1.68% (inactive) | 
CCc1ccccc1N1CN(Cc2ccco2)CNC1=S | -8.58% (inactive) | 
CCCCc1ccc(NS(=O)(=O)c2cccc(C(=O)N3CCCN(C)CC3)c2)cc1 |  | 23.1 µM (active)
COc1ccc2c(c1)O/C(=C\c1ccccc1O)C2=O | 0.283% (inactive) | 
CCOc1ccc(NS(=O)(=O)c2ccc(N)cc2)nn1 | -8.34% (inactive) | 
CCN(CC(=O)Nc1c(F)cccc1F)C(=O)c1ccc(-c2ccc(C(C)=O)cc2)o1 | -25.2% (inactive) | 
CC(C)CCNC(=O)Cn1c(=O)oc2cc(S(=O)(=O)N3CC(C)CC(C)C3)ccc21 (stereo not given) |  | 23.1 µM (active)

Structure (SMILES) | activity change, negative = growth inhibition | Potency
O=C1OCCOC2CCCc3oc(-c4ccccc4)c1c32 (stereo not given) | -12.7% (inactive) | 
Cc1ccc(Nc2c(O)nc[nH]c2=O)cc1C | 8.79% (inactive) | 
O=C(Cc1cccc2ccccc12)NCCC1=CCCCC1 | -28.8% (inactive) | 
COc1cc(C(=O)NN(CCC#N)C2=NS(=O)(=O)c3ccccc32)cc(OC)c1OC | 19.6% (inactive) | 
CC(=O)c1cccc(-n2nnnc2SCC(=O)NNC(=O)C2CCCCC2)c1 | 7.58% (inactive) | 
CCOC(=O)Cn1nnnc1C | 2.09% (inactive) | 
C=CCOC(=O)C1=C[C@H](c2ccc(Br)cc2)C[C@H](OCCCCO)O1 | -10.5% (inactive) | 
COc1ccc(Cc2nc(-c3ccccn3)no2)cc1OC | 4.02% (inactive) | 
Cc1cc(=O)oc(C)c1C(=O)NCc1ccc(F)cc1 | -11% (inactive) | 
CCn1c(=O)c2ccccc2n(CC(=O)N2CCCc3ccccc32)c1=O | -27.7% (inactive) | 
N[C@@H](Cc1ccccc1)C(=O)N1CCOCC1 | 4.38% (inactive) | 
Cc1cc(C)nc(S/C=C/C(=O)c2ccccc2)n1 |  | 2.06 µM (active)
CC(=O)Nc1ccc(NS(=O)(=O)c2ccc3c(c2)NC(=O)CC(=O)N3)cc1 | 4.03% (inactive) | 
CCN(CC(=O)Nc1cc(Cl)ccc1C)C(=O)CN1C(=O)NC2(CCCC2)C1=O | 6.84% (inactive) | 
CC(NC(=O)C(=O)N/N=C/c1ccc(Cl)cc1)c1ccccc1 (stereo not given) | -6.61% (inactive) | 
CCC(=O)Nc1ccc(C(=O)Nc2cccc(OC)c2)cc1 | 5.12% (inactive) | 
COc1ccc(S(=O)(=O)N2CCOC2CNC(=O)C(=O)NCc2ccncc2)cc1C (stereo not given) | -28.4% (inactive) | 
O=S1(=O)C[C@@H](N2CCN(CCO)CC2)[C@H](COCc2ccccc2)N1 | -4.37% (inactive) | 
CC1CCN(S(=O)(=O)c2ccc(S(=O)(=O)NCc3cccnc3)cc2)CC1 | 3.59% (inactive) | 
CN(C(=O)CSc1nnc(-c2n[nH]c3ccccc23)o1)c1ccccc1 | -24.6% (inactive) | 
CCc1ccc(C(=O)OCC(=O)Nc2cccc(S(=O)(=O)NC3=NCCCCC3)c2)cc1 | 8.22% (inactive) | 
CCCCCOc1ccc(/C=C/C(=O)NCCc2nc3ccccc3[nH]2)cc1OC |  | 16.4 µM (active)
CC(CNC(=O)c1ccc(Br)o1)NC(=O)c1ccc(Br)o1 (stereo not given) |  | 8.2 µM (active)
CCCCN(C(=O)c1nn(C)c(=O)c2ccccc12)c1c(N)n(CCC)c(=O)[nH]c1=O | 1.59% (inactive) | 

Structure (SMILES) | activity change, negative = growth inhibition | Potency
Cc1ccc(OCc2cc(C(=O)N(C)CCc3ccccc3)no2)cc1C | -13.4% (inactive) | 
COc1cc(CNCc2cccs2)cc(Br)c1OC | -7.72% (inactive) | 
CCn1c(C(O)c2cc(OC)ccc2OC)nc2ccccc21 (stereo not given) | 12% (inactive) | 
C=CCOc1ccc(C(=O)Nc2ccccc2C(=O)N2CCCC2)cc1 | -1.88% (inactive) | 
CCc1ccc(NS(=O)(=O)c2ccc3[nH]cc(C(=O)NCCc4cccc(C)c4)c(=O)c3c2)cc1 | -27.2% (inactive) | 
CCCCN(C(=O)c1ccc(C)o1)c1c(N)n(CCCC)c(=O)[nH]c1=O | 7.98% (inactive) | 
COc1cc(COCC(O)CN2CCN(Cc3ccc4c(c3)OCO4)CC2)cc(OC)c1OC (stereo not given) | -5.21% (inactive) | 
COc1ccccc1C(=O)Nc1nc2nc(-c3ccccc3)cc(=O)n2[nH]1 | -23.3% (inactive) | 
CN1CC(O)c2cc(N=NC(N)=O)c(O)cc21 (stereo not given) | -15.8% (inactive) | 
C/C(=N\NC(=O)c1cccc([N+](=O)[O-])c1)c1cccnc1 | 3.86% (inactive) | 
Cc1cc(F)ccc1S(=O)(=O)Nc1ccc(C(=O)N(C)Cc2ccco2)cc1 | -17.2% (inactive) | 
O=c1[nH]c(CCl)nc2cc(-c3ccc(Cl)cc3)sc12 |  | 5.17 µM (active)
O=C(Nc1cc(Cl)ccc1N1CCOCC1)c1ccc(N2CCCC2=O)cc1 | -12.9% (inactive) | 
Cc1ccccc1NCC(=O)N/N=C\c1ccc([N+](=O)[O-])s1 |  | 8.2 µM (active)
Cn1c(-c2ccc(C(F)(F)F)cc2)cc2onc(-c3ccccc3)c2c1=O | -14.9% (inactive) | 
Cc1ccccc1OCC(=O)Nc1ccc2c(c1)ncn2C | 5.53% (inactive) | 
Nc1nc(CSc2nnnn2-c2ccccc2)nc(Nc2ccccc2)n1 | -16% (inactive) | 
Cc1cc(Nc2cccc(F)c2)n2ncnc2n1 | 5.51% (inactive) | 
CCc1ccccc1OCC(=O)Nc1ccc2c(c1)OCCO2 | -8.05% (inactive) | 
Cc1sc2nc(CSCC(=O)Nc3c(Cl)cccc3Cl)[nH]c(=O)c2c1C |  | 7.31 µM (active)
COc1cccc(NC(=O)Cn2c(=O)cc(C)c3c(C)nn(-c4cccc(F)c4)c32)c1 | -23.6% (inactive) | 
Cn1cc(CNC(=O)c2ccc(OC3CCN(Cc4ccccn4)CC3)cc2)cn1 | -22.6% (inactive) | 
Cc1cccc(C(=O)NCCCN(C)CCCNC(=O)c2cccc(C)c2)c1 | 2% (inactive) | 
Cc1cccc(NC(=O)C(C)SCc2ccccc2)c1 (stereo not given) | -16.9% (inactive) | 

Structure (SMILES) | activity change, negative = growth inhibition | Potency
Cc1ccc(-c2noc(CSc3nnc(-c4ccncc4)n3-c3ccc(F)cc3)n2)cc1 |  | 11.6 µM (active)
COc1ccc(C2c3c(oc4ccccc4c3=O)C(=O)N2Cc2ccc3c(c2)OCO3)cc1 (stereo not given) | -0.0902% (inactive) | 
COC(=O)c1ccc(CNC(=O)c2ccc(S(=O)(=O)N3CCCCCC3)cc2)cc1 | -1.03% (inactive) | 
O=C(NCCC1=CCCCC1)c1ccc(-n2cncn2)cc1 | 3.69% (inactive) | 
CCC(=O)NCCc1nc2ccccc2n1CC | 16% (inactive) | 
COc1ccc(Cl)cc1N(CC(=O)N/N=C/c1ccc(OCC(N)=O)cc1)S(C)(=O)=O | -1.8% (inactive) | 
O=C(c1cc2cc(F)ccc2[nH]1)N1CCN(c2ccc(F)cc2)CC1 | -15% (inactive) | 
CCOCCC(=O)Nc1ccc2c(c1)c(=O)n(C)n2-c1ccc2ccccc2c1 |  | 1.46 µM (active)
CCOC(=O)c1ccc(NC(=O)Cn2c(=O)cc(C)c3c(C)nn(-c4cccc(F)c4)c32)cc1 | -0.48% (inactive) | 
CC1CCN(C(=O)c2ccccc2NC(=O)Cc2ccccc2)CC1 | -0.159% (inactive) | 
Cc1nc2ccccc2nc1N/N=C/c1ccc(O)cc1O |  | 4.61 µM (active)
Cc1cc(C)cc(OCC(=O)Nc2ccc(N3CCOCC3)cc2N2CCOCC2)c1 |  | 20.6 µM (active)
COC(=O)C1=C[C@@H](C(=O)OC)[C@@H]2C3=C(C(=O)[C@]2(C)NC(=O)c2ccccc2)[C@H](C)n2c(=O)n(C)c(=O)n2[C@@H]3C1 | 0.582% (inactive) | 
Cc1ccc(C(=O)N/C(=C\c2ccco2)C(=O)NC2CCS(=O)(=O)C2)cc1 (stereo not given) | 13.6% (inactive) | 
CC(=O)c1cccc(NC(=O)c2ccncc2)c1 | -9.21% (inactive) | 
CSc1ccc(/C=N/N2CCN(Cc3ccccc3Cl)CC2)cc1 | -24.1% (inactive) | 
Cc1ccc2c(c1)nnc1nnc(SCC(=O)O)n12 | -2.45% (inactive) | 
COc1ccc2[nH]c3c(=O)n(Cc4ccco4)cnc3c2c1 | -2.12% (inactive) | 
COCCCN1C(=O)c2ccc(C(=O)OCC(=O)NCc3ccccc3OC)cc2C1=O | 1.23% (inactive) | 
CCCCCCCC[n+]1cccc(C(=O)N2c3c(nc(N)[nH]c3=O)NC(C)C2C)c1 (stereo not given) | 2.22% (inactive) | 
O=c1cc(CN2CCN(c3cccc(Cl)c3)CC2)c2cc3c(cc2o1)CCCC3 | -28.5% (inactive) | 
CC(C)c1ccc(C(=O)OC2CCOC2=O)cc1 (stereo not given) | -0.715% (inactive) | 
C=CC[C@@H](CC(=O)NCCO)C(=O)N[C@H](C)COC(=O)[C@@H](CC=C)CC(=O)OC(C)(C)C | -17.2% (inactive) | 
